Reference: PubChem BioAssay (NCI)
Compounds without any hit were thinned out: in the full panel of roughly 79,000, 15% have a hit. Unmarked numbers belong to inactive results. Calls of active or inactive are those of the source. Rule as the data show it: active = growth inhibition above about 70%; inactive = the rest.

How the values were obtained:
[1] = NCI Yeast Anticancer Drug Screen. Data for the rad50 strain (AID 155);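 also: 0% = growth of vehicle-only cultures of the same strain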; conditions: S. cerevisiae rad50 strain growth inhibition, hits give high values
In short: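 Growth of the mutant yeast was measured after compound exposure and referenced to vehicle-treated cultures.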

[2] = NCI Yeast Anticancer Drug Screen. Data for the mec2-1 strain (AID 157); conditions: S. cerevisiae mec2-1 strain, hits give high values
In short: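 Cells of the genetically defined mec2-1 yeast strain are incubated with test compound. Inhibition of growth is calculated against vehicle-treated controls.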

[3] = NCI Yeast Anticancer Drug Screen. Data for the sgs1 mgt1 strain (AID 161);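 also: 0% = growth of cultures given vehicle only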; conditions: S. cerevisiae sgs1 mgt1 strain, hits give high values
In short: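 Genetically altered yeast, compound exposure, growth inhibition relative to vehicle.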

[4] = NCI Yeast Anticancer Drug Screen. Data for the cln2 rad14 strain (AID 165);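 also: 0% = growth equal to vehicle treated cultures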; conditions: S. cerevisiae cln2 rad14 strain, hits give high values
In short: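 The screen exposed genetically defined yeast (cln2 rad14) to test compounds and scored growth inhibition relative to vehicle-treated controls.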

[5] = NCI Yeast Anticancer Drug Screen. Data for the bub3 strain (AID 167); conditions: S. cerevisiae bub3 mutant strain, hits give high values
In short: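 Whole-cell yeast assay. The mutant strain was incubated with compounds, and growth inhibition was determined by comparison with vehicle-treated cells.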

[6] = NCI Yeast Anticancer Drug Screen. Data for the mlh1 rad18 strain (AID 175); conditions: S. cerevisiae mlh1 rad18 strain growth inhibition, hits give high values
In short: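 Compound-treated yeast growth, normalised to vehicle controls. Strain bears defined DNA repair mutations.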

[7] = at 5.0 µM (retest, dose inferred, filed as 0.5)
[8] = at 50.0 µM (retest, dose inferred, filed as 5.0)

Compound	growth inhibition [1, 7]	growth inhibition [1, 8]	growth inhibition ([1]; at 50.0 µM)	growth inhibition [2, 7]	growth inhibition [2, 8]	growth inhibition ([2]; at 50.0 µM)	growth inhibition [3, 7]	growth inhibition [3, 8]	growth inhibition ([3]; at 50.0 µM)	growth inhibition [4, 7]	growth inhibition [4, 8]	growth inhibition ([4]; at 50.0 µM)	growth inhibition [5, 7]	growth inhibition [5, 8]	growth inhibition ([5]; at 50.0 µM)	growth inhibition [6, 7]	growth inhibition [6, 8]	growth inhibition ([6]; at 50.0 µM)
O=S(=O)(c1ccc2c(c1)CCCN2)N1CCC[C@H]2CCCC[C@@H]21	7%	94% (active)	95.3% (active)	-2%	96% (active)	96.8% (active)	0%	95% (active)	97.1% (active)	32%	94% (active)	95.5% (active)	14%	96% (active)	98.2% (active)	11%	93% (active)	95% (active)
N=C(N)c1ccc(/C=C/c2ccc(C(=N)N)cc2)cc1	69%	80% (active)	85.8% (active)	59%	91% (active)	81% (active)	57%	87% (active)	74% (active)	75% (active)	84% (active)	67.6%	82% (active)	94% (active)	87.5% (active)	90% (active)	95% (active)	90.2% (active)
CN(C)CC1(C)CC/C(=C\c2ccc(Cl)cc2)C1=O (stereo not given)	3%	28%	62%	-14%	16%	38.2%	7%	39%	67.7%	10%	36%	52.5%	15%	65%	35.4%	9%	57%	71.1% (active)
CN(c1ccc(Cl)cc1)S(=O)(=O)c1cccc([N+](=O)[O-])c1	-6%	52%	42.7%	-13%	71% (active)	42.8%	-6%	62%	70.8% (active)	27%	48%	48.4%	-28%	90% (active)	78% (active)	-11%	51%	58.9%
COC(=O)Nc1nc2ccc(C(C)(O)c3cccs3)cc2[nH]1 (stereo not given)	-2%	92% (active)	97% (active)	-8%	95% (active)	98.2% (active)	3%	95% (active)	98% (active)	-15%	87% (active)	92.2% (active)	-3%	94% (active)	97.1% (active)	-5%	95% (active)	97.8% (active)
CCCCCN(CCCCC)CC(O)c1cccc2cc(Cl)ccc12 (stereo not given)	-1%	98% (active)	99.5% (active)	-1%	98% (active)	99.7% (active)	4%	99% (active)	99.6% (active)	-4%	99% (active)	99.5% (active)	2%	99% (active)	99.5% (active)	0%	99% (active)	99.6% (active)
Cc1cccc(-c2csc(N)n2)c1	0%	77% (active)	61.1%	3%	35%	41%	2%	37%	78% (active)	-1%	31%	39.6%	-1%	44%	31.1%	1%	63%	65.2%
Cc1ccc2c(-c3ccccc3)c3ccccc3cc2c1C	6%	3%	46.1%	13%	20%	16.9%	8%	18%	27.6%	-4%	-11%	14.5%	-5%	-16%	37.6%	-3%	2%	53.4%
c1ccc2c(c1)Cc1nc3ccccc3nc1-2	-33%	93% (active)	98.3% (active)	-42%	93% (active)	98.2% (active)	-59%	86% (active)	90.6% (active)	-56%	88% (active)	90% (active)	-65%	90% (active)	97.4% (active)	-118%	92% (active)	97.8% (active)
CCn1c(=O)cc2n(C)c3ccccc3n2c1=O	-30%	-23%	17.3%	0%	-7%	17.4%	-15%	-28%	-5.15%	-39%	-24%	62.7%	-23%	-15%	0.6%	-36%	-14%	23.4%
